# Test results taken from PubChem BioAssay (Tox21).
# Inconclusive results are not listed. Where a call stands in place of a potency, no number is given. Values without a mark were called inactive. The source made the active and inactive calls. Unless noted, the call rests on the fitted dose curve; in most records, active means well fitted curve in the direction sought with a large enough effect in the repeat runs; inconclusive means weak or mixed curves; inactive means no such curve, though single readings can be large; an effect the other way counts as inactive or inconclusive.
# What was measured:
# [1] = qHTS assay to identify small molecule antagonists of the thyroid receptor (TR) signaling pathway - cell viability counter screen (AID 743064); further: nearly all actives have a fitted effect of over 50% in size
# Method in brief: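 GH3.TRE-Luc cells, 4 h pre-plating; cpd + T3 1 nM final; 37 °C 23.5 h; CellTiter-Fluor 30 min; fluorescence read.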
# [2] = qHTS assay to identify small molecule antagonists of the thyroid receptor (TR) signaling pathway (AID 743065); further: series mostly up to about 70 µM; nearly all actives have a fitted effect of over 55% in size
# Method in brief: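 GH3.TRE-Luc rat pituitary cells (two TREs driving luciferase) were dosed with compound, then stimulated with 1 nM T3 (final) for 23.5 h at 37 C. ONE-Glo luminescence was the read-out, with CellTiter-Fluor fluorescence as the cytotoxicity counter-screen.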
# [3] = test system: thyroid hormone receptor (rat, GH3 cells); experiment: qHTS assay to identify small molecule agonists of the thyroid receptor (TR) signaling pathway (AID 743066; calls by dose curve)
# [4] = molecular target: Estrogen receptor (Homo sapiens) (UniProt P03372); experiment: qHTS assay to identify small molecule antagonists of the estrogen receptor alpha (ER-alpha) signaling pathway (AID 743069; active means well fitted curve in the direction sought with a large enough effect in the signal ratio in the repeat runs, not every such curve was filed as active; the % refers to the signal ratio)
# Method in brief: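 Beta-lactamase FRET fluorescence is read after 2 hr at room temperature with LiveBLAzer B/G substrate. Before that, ER-alpha-bla HEK293 cells sit 4 hr after plating, then receive compound plus 17beta-estradiol and incubate 18 hr at 37C.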
# [5] = qHTS assay to identify small molecule antagonists of the estrogen receptor alpha (ER-alpha) signaling pathway - cell viability counter screen (AID 743074; calls by dose curve;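 further: HEK293 cells carrying ER-alpha-UAS-bla reporter stimulated with 17beta-estradiol; nearly all actives have a fitted effect of over 45% in size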)
# [6] = molecular target: Estrogen receptor (Homo sapiens) (UniProt P03372); experiment: qHTS assay to identify small molecule agonists of the estrogen receptor alpha (ER-alpha) signaling pathway (AID 743075; calls by dose curve;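 further: HEK293 GripTite cells with ER-alpha and UAS-driven beta-lactamase reporter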)
# [7] = molecular target: Estrogen receptor (Homo sapiens) (UniProt P03372); experiment: qHTS assay to identify small molecule agonists of the estrogen receptor alpha (ER-alpha) signaling pathway using the BG1 cell line (AID 743079); further: nearly all actives have a fitted effect of over 20% in size
# [8] = qHTS assay to identify small molecule antagonists of the estrogen receptor alpha (ER-alpha) signaling pathway using the BG1 cell line (AID 743080; calls by dose curve;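 further: BG1 cells stimulated with 17beta-estradiol alongside compound; series mostly up to about 70 µM; nearly all actives have a fitted effect of over 25% in size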)
# Method in brief: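 After 5 days in phenol-red-free 10% charcoal-stripped FBS medium, BG1-Luc-4E2 cells were seeded, left 24 h at 37 C, co-treated with compounds and 17beta-estradiol for 21.5 h, then assayed for viability and luciferase.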
# [9] = qHTS assay to identify small molecule antagonists of the estrogen receptor alpha (ER-alpha) signaling pathway using the BG1 cell line - cell viability counter screen (AID 743081);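 further: compound given together with 17beta-estradiol as the ER stimulus; series mostly up to about 70 µM; nearly all actives have a fitted effect of over 45% in size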
# Aromatase (Homo sapiens) = Aromatase (Homo sapiens) (UniProt P11511); experiment: qHTS assay to identify aromatase inhibitors (AID 743083); further: nearly all actives have a fitted effect of over 55% in size; further: potency means the concentration at half of the fitted maximal effect
# [10] = qHTS assay to identify aromatase inhibitors - cell viability counter screen (AID 743084);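 further: cells stimulated with testosterone during compound exposure; nearly all actives have a fitted effect of over 55% in size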
# [11] = qHTS assay to identify small molecule that activate the aryl hydrocarbon receptor (AhR) signaling pathway - cell viability counter screen (AID 743086);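 further: HepG2 liver cells carrying the AhR DRE luciferase reporter; series mostly up to about 70 µM; nearly all actives have a fitted effect of over 45% in size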
# Method in brief: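 HepG2-AhR-luc (HG2L7.5c1) cells, 4000/well, treated 24 h at 37 C with compound; viability measured as CellTiter-Fluor fluorescence after 30 min in the same wells as the luciferase read.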
# [12] = molecular target: Peroxisome proliferator-activated receptor gamma (Homo sapiens) (UniProt P37231); experiment: qHTS assay to identify small molecule agonists of the peroxisome proliferator-activated receptor gamma (PPARg) signaling pathway (AID 743094; active means well fitted activation curve with a large enough effect in the signal ratio in the repeat runs, not every such curve was filed as active; the % refers to the signal ratio)
# Method in brief: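 Cells from the PPARg UAS-bla HEK293H line are plated and incubated 5 h at 37C. Compounds in DMSO are pinned in and left 17 h at 37C. LiveBLAzer B/G substrate is then added for 1 h at room temperature before fluorescence is measured.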
# [13] = molecular target: Peroxisome proliferator-activated receptor gamma (Homo sapiens) (UniProt P37231); experiment: qHTS assay to identify small molecule antagonists of the peroxisome proliferator-activated receptor gamma (PPARg) signaling pathway (AID 743191; calls by dose curve; further: series mostly up to about 63 µM; nearly all actives have a fitted effect of over 30% in size)
# Method in brief: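 GeneBLAzer PPARg UAS-bla HEK293H cells, 5 h post-plating, exposed to compounds 17 h at 37C. LiveBLAzer B/G FRET substrate added for 1 h at room temperature; beta-lactamase reporter read by fluorescence intensity.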
# [14] = qHTS assay to identify small molecule antagonists of the peroxisome proliferator-activated receptor gamma (PPARg) signaling pathway - cell viability counter screen (AID 743194); further: nearly all actives have a fitted effect of over 55% in size
# Method in brief: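 Cytotoxicity counter screen in PPARg-bla HEK293H cells, same wells as reporter assay. Compounds plus 50 nM rosiglitazone (final) for 17 h at 37 C, then viability read by CellTiter-Glo luminescence.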
# [15] = qHTS assay for small molecule activators of the heat shock response signaling pathway - cell viability counter screen (AID 743209); further: nearly all actives have a fitted effect of over 50% in size
# Method in brief: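 Cytotoxicity counter screen run in parallel with the HSE beta-lactamase reporter, using the same wells. HeLa HSE-bla cells received compound for 5 h at 37 C; ATP-based CellTiter-Glo luminescence was measured after 30 min at room temperature.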
# [16] = molecular target: Aryl hydrocarbon receptor (Homo sapiens) (UniProt P35869); experiment: qHTS assay to identify small molecule that activate the aryl hydrocarbon receptor (AhR) signaling pathway (AID 743085); further: nearly all actives have a fitted effect of over 15% in size; further: potency means the concentration at half of the fitted maximal effect;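 on activation: HG2L7.5c1 human HepG2 liver cells with stably integrated DRE-driven firefly reporter; series mostly up to about 70 µM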
# Method in brief: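 Luminescence read-out: ONE-Glo reagent, 30 min at room temperature, in HG2L7.5c1 HepG2 reporter cells treated 24 h at 37C. Viability was measured beforehand by CellTiter-Fluor fluorescence after 30 min at 37C.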
# [17] = qHTS assay for small molecule agonists of the antioxidant response element (ARE) signaling pathway (AID 743202; active means well fitted activation curve with a large enough effect in the signal ratio in the repeat runs, not every such curve was filed as active; the % refers to the signal ratio)
# Method in brief: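 HepG2 ARE-bla reporter line, 2,000 cells/well; 5 h preincubation 37 C/5% CO2; compound (DMSO) 16 h 37 C; B/G FRET substrate 2 h RT; fluorescence intensity.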
# [18] = qHTS assay for small molecule agonists of the antioxidant response element (ARE) signaling pathway - cell viability counter screen (AID 743203; calls by dose curve; further: nearly all actives have a fitted effect of over 55% in size)
# Method in brief: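 Cytotoxicity was tested in parallel with the ARE reporter screen. ARE-bla HepG2 cells were exposed to compounds for 16 hrs, and viability was taken from CellTiter-Glo luminescence.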
# [19] = qHTS assay for small molecule activators of the heat shock response signaling pathway (AID 743210; active means well fitted activation curve with a large enough effect in the signal ratio in the repeat runs, with a control signal flat, not every such curve was filed as active; the % refers to the signal ratio;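 further: HeLa cells with beta-lactamase reporter driven by heat shock elements; series mostly up to about 63 µM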)
# Method in brief: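 Beta-lactamase reporter read-out: FRET substrate fluorescence after 2.5 h at RT, following 5 h compound treatment at 37 C of HeLa cells carrying HSE-driven bla reporter; quantitative HTS format.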
# Chain of Estrogen receptor (Homo sapiens) (P03372 whole entry, looked up): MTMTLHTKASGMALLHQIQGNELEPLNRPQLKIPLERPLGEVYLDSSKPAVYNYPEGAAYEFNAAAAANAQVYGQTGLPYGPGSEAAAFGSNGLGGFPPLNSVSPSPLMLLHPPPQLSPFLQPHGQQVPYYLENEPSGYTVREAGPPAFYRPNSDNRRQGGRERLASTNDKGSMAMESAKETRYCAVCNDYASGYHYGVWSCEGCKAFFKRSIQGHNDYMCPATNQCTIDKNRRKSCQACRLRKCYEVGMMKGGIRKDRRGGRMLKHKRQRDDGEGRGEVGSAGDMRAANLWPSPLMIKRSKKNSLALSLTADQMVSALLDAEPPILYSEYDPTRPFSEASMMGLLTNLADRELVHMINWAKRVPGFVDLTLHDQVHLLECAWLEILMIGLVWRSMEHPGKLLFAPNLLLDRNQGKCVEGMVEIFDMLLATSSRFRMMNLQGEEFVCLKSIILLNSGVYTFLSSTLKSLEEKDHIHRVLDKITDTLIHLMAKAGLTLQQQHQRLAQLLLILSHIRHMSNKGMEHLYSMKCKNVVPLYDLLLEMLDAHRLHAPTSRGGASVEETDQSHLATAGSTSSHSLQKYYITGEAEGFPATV
# Chain of Aromatase (Homo sapiens) (P11511 whole entry, looked up): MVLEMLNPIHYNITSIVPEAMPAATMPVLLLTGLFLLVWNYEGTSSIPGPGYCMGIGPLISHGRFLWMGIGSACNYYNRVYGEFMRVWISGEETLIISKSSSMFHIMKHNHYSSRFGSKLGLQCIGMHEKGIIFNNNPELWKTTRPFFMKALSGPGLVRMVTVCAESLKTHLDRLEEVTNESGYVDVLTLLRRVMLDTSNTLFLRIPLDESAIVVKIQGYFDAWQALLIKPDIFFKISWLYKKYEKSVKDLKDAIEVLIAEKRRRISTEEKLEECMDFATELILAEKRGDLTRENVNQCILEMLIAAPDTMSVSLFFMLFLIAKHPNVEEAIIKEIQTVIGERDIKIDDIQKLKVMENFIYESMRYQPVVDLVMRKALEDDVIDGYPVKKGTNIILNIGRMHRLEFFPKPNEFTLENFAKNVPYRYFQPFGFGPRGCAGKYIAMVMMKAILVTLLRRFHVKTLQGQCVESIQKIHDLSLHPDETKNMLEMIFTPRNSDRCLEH
# Chain of Aryl hydrocarbon receptor (Homo sapiens) (P35869 whole entry, looked up): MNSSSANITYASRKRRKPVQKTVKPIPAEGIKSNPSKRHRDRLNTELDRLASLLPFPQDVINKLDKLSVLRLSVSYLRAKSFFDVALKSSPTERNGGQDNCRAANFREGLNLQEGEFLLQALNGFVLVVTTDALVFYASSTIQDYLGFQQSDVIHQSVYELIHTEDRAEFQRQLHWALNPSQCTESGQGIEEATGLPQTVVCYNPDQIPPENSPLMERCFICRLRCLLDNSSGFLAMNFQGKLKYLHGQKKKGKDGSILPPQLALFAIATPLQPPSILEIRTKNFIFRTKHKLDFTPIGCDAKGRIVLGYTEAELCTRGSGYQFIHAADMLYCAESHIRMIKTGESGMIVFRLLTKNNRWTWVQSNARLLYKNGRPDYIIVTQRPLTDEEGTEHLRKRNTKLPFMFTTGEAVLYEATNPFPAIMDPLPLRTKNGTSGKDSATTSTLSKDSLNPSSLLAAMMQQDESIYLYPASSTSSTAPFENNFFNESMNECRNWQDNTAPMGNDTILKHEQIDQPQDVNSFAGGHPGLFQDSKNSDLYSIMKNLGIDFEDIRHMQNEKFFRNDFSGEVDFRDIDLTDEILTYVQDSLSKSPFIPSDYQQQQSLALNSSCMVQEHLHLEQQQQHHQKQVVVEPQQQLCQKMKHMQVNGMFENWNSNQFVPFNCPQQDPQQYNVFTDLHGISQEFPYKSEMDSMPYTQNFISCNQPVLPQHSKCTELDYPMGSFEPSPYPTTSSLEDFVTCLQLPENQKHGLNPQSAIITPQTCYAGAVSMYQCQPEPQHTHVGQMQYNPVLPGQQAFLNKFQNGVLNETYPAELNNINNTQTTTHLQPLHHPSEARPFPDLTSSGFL
# Chain of Peroxisome proliferator-activated receptor gamma (Homo sapiens) (P37231 whole entry, looked up): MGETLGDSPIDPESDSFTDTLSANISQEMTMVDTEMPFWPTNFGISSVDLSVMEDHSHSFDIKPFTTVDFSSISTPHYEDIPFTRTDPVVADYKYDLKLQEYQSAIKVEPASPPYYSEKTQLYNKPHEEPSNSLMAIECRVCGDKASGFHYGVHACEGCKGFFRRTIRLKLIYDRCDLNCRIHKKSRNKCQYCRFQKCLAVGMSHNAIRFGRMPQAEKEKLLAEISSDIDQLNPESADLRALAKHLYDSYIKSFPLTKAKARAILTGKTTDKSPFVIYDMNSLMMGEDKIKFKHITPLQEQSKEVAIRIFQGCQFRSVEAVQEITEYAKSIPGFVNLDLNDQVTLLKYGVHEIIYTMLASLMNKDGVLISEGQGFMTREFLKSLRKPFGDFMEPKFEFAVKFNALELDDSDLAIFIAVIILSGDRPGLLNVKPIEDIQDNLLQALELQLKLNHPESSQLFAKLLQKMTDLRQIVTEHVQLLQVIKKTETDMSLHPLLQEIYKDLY
Compound,Potency [1],Potency [2],Potency [3],Potency [4],Potency [5],Potency [6],Potency [7],Potency [8],Potency [9],Potency (Aromatase (Homo sapiens)),Potency [10],Potency [11],outcome [12],Potency [13],Potency [14],Potency [15],Potency [16],Potency [17],Potency [18],Potency [19]
c1ccc(CCCc2ccncc2)cc1,inactive,inactive,inactive,inactive,inactive,inactive,inactive,inactive,inactive,30.6 µM (active),inactive,inactive,inactive,inactive,inactive,inactive,,,,
Nc1cccc2c(N)cccc12,inactive,inactive,inactive,inactive,,inactive,,inactive,,,inactive,,inactive,,,inactive,19.3 µM (active),,,
Cc1ccc(S(=O)(=O)NC(=O)NC2CCCCC2)cc1,inactive,inactive,inactive,,inactive,inactive,inactive,inactive,inactive,inactive,inactive,inactive,inactive,inactive,inactive,inactive,inactive,inactive,inactive,inactive
COC1CCC=CO1 (centres undefined),inactive,inactive,inactive,inactive,inactive,,inactive,inactive,inactive,inactive,,inactive,inactive,,inactive,inactive,inactive,inactive,inactive,inactive
CC(C)(C)C(O)/C=C/c1ccc2c(c1)OCO2 (centres undefined),inactive,inactive,inactive,inactive,inactive,inactive,,inactive,,inactive,inactive,inactive,inactive,inactive,inactive,inactive,11.9 µM (active),,inactive,inactive
CCCCCCC(O)CCOC(C)=O (centres undefined),inactive,inactive,inactive,,inactive,inactive,inactive,inactive,inactive,inactive,inactive,inactive,inactive,,inactive,inactive,inactive,inactive,,inactive
O=P(O)(O)Oc1ccccc1,inactive,inactive,inactive,,inactive,inactive,inactive,inactive,inactive,inactive,inactive,inactive,inactive,inactive,inactive,inactive,inactive,,inactive,inactive
